# Out of some 89,000 compounds screened, about 440 (0.49%) were called active. The list comes from a sample in which actives are over-represented; it also holds similar structures and randomly drawn compounds. Unmarked numbers belong to inactive results.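 The calls were made as follows: active = inhibition above the mean inhibition across all screened compounds plus 3 SD (cut at about 11% in these data); inactive = the rest.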
# Molecular target: RNA-editing ligase 1, mitochondrial (Trypanosoma brucei brucei) (UniProt P86926)
# Assay: TbREL1 RNA ligase inhibitors, primary screen, biochemical, FRET fluorescence (AID 1117264);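 also: 0% = plate median of test wells and 100% = NSC42067 control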
# Details: TbREL1 RNA ligation, at 9.66 µM, hits give high values
# Sequence of RNA-editing ligase 1, mitochondrial (Trypanosoma brucei brucei) (P86926 whole entry, looked up): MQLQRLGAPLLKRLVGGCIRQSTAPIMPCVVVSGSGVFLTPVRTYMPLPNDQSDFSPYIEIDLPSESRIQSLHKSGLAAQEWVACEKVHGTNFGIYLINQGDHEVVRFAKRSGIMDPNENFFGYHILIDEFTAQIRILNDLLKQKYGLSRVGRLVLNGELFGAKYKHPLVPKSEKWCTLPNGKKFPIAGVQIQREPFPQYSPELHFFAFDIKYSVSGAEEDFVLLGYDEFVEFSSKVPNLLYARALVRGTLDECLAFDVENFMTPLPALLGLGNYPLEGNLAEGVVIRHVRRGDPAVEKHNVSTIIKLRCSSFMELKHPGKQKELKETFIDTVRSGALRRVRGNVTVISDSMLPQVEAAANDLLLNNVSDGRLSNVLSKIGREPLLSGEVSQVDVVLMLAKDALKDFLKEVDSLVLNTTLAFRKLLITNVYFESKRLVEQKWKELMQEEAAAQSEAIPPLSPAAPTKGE
row,Structure (SMILES),inhibition
1,Cc1ccc2c(CN3CCN(S(=O)(=O)c4ccccc4C(F)(F)F)CC3)cc(=O)oc2c1,6.44%
2,O=C(CSc1ccc([N+](=O)[O-])cn1)Nc1ccc(N2CCOCC2)c(Cl)c1,4.47%
3,CCn1c(=S)sc2c(=O)n(CC(=O)Nc3ccc(OC)cc3)c(C)nc21,-1.47%
4,CC1CCCCN1C(=O)Cn1c(=O)oc2cc(S(=O)(=O)N3CCCCC3)ccc21 (stereo unspecified),-1.44%
5,O=C(C1CCCN1S(=O)(=O)c1ccccc1)N1CCc2ccccc2C1 (stereo unspecified),3.88%
6,CC(=O)Nc1ccc(-c2csc(NC=C3C(=O)OC(C)(C)OC3=O)n2)cc1,0.47%
7,Cc1cccc(C(=O)Nc2ccc3c(c2)C(=O)N(CC(C)C)C3=O)c1,5.77%
8,CC(C)CNC(=O)OCc1cn(Cc2ccc(F)cc2)nn1,-1.2%
9,CC(Oc1ccccc1)C(=O)Nc1c2c(nn1-c1ccccc1)CS(=O)C2 (stereo unspecified),0.74%
10,COC(=O)c1cc(S(=O)(=O)N2CCN(C(=O)C3CCCO3)CC2)cn1C (stereo unspecified),0.88%
11,Cn1c(=O)c2c(nc(NCc3ccccc3)n2CC(N)=O)n(C)c1=O,-2.6%
12,O=C(CSc1nc2sc3c(c2c(=O)n1-c1ccccc1)CCCC3)NN=Cc1ccc(OCc2ccccc2)cc1,0.03%
13,CCCn1c(CCNc2nc(-c3ccc(OC)cc3)cs2)nc2ccccc21,1.63%
14,COc1ccc(N2C(=O)CC(Nc3ccc(F)cc3)C2=O)c([N+](=O)[O-])c1 (stereo unspecified),-1.86%
15,COC(=O)C(C)Oc1ccc2c(c1)O/C(=C\c1cccc(Br)c1)C2=O (stereo unspecified),1.78%
16,COc1cc(NC(=O)CSC(=S)N2CCCC2)c(OC)cc1Cl,6.87%
17,O=C(Nc1ccon1)c1nc[nH]c1C(=O)NCc1ccccc1,5.43%
18,O=C1CC(N2CCN(C(c3ccccc3)c3ccccc3)CC2)C(=O)N1 (stereo unspecified),4.81%
19,COc1ccc(C2COC(=O)C2=N)c(NC(=O)c2ccccc2)c1 (stereo unspecified),-1.11%
20,O=C(NNC1CC(=O)N(c2cccc(Cl)c2)C1=O)c1cccnc1 (stereo unspecified),0.41%
21,CC(=O)Nc1ccc(NC(=O)[C@@H](NC(=O)c2cccc(C)c2)C(C)C)cc1,1.63%

row,Structure (SMILES),inhibition
1,Cc1ccc(-n2c(SCC(=O)Nc3cccc4ccccc34)nnc2-c2ccccn2)cc1,2.33%
2,Fc1cc(Br)ccc1NC(=S)Nc1cccnc1,-1.64%
3,Cc1nc(Cl)c(C#N)c2c1CCCC2,8.75%
4,Cc1ccc(C(=O)NCC(=O)NCc2cc(=O)n(C)c(=O)n2C)cc1,1.66%
5,COc1ccc(NC(=O)CCN2C(=O)/C(=C/c3ccc4c(c3)OCO4)SC2=S)cc1,-1.87%
6,C[C@H](NC(=O)c1ccccc1Cl)C(=O)OCC(=O)N1CCN(c2ccccc2)CC1,-4.27%
7,CCC1CCCCN1CCCNC(=O)C1CCC(Cn2c(=O)[nH]c3ccccc3c2=O)CC1 (stereo unspecified),0.83%
8,COc1cc(NS(=O)(=O)c2ccc(NC(C)=O)cc2)cc(OC)c1,0.52%
9,CCOc1ccc(C(=O)CCC(=O)Nc2ccncc2)cc1,-0.23%
10,COC(=O)C1=C(C)N(Cc2ccccc2)C(=NCCCOC(C)C)N[C@H]1c1ccccc1,8.47%
11,Cc1cc(=O)[nH]c(SCC(=O)Nc2ccc(Cl)cc2C)n1,6.53%
12,O=C(NCC(c1ccco1)N1CCc2ccccc21)c1cccc(F)c1 (stereo unspecified),-8.09%
13,CCc1ccc(N(CC(=O)NCc2cccnc2)S(=O)(=O)c2ccccc2)cc1,-1.98%
14,O=C(Nc1cccc(F)c1)NC1CCCc2ccccc21 (stereo unspecified),4.99%
15,O=C(COC(=O)/C=C/c1ccc2c(c1)OCO2)NC1CCS(=O)(=O)C1 (stereo unspecified),-1.84%
16,COc1ccc(N2C(=O)CC(SC(C)C)C2=O)cc1 (stereo unspecified),-3.91%
17,CCC(C)NCC(=O)Nc1ccc([N+](=O)[O-])cc1C(=O)Nc1ccccc1F (stereo unspecified),1.57%
18,Cc1ccc(CN(Cc2cccnc2)C(=S)Nc2cccc(Cl)c2C)cc1,-3.35%
19,COc1cc(-c2nnc(NC(=O)C3=COCCO3)o2)cc(OC)c1OC,1.27%
20,CC(=O)O[C@@]1(C(C)=O)CCC2[C@H]3C=C(C)C4=CC(=O)CC[C@@]4(C)C3CC[C@]21C (stereo partly specified),2.86%
21,CCCC[C@@H]1CN=C(N)N1CCCC,8.04%

row,Structure (SMILES),inhibition
1,Cc1nc2ccc(C(=O)N3CCN(C(=O)C(C)(C)C)CC3)cc2n1C1CCCC1,-0.3%
2,COC(=O)C1=C(C)N(Cc2cccc(C(F)(F)F)c2)C(=NCc2ccccc2)NC1c1ccccc1C(F)(F)F (stereo unspecified),18.8% (active)
3,Cc1ccc(NS(=O)(=O)c2ccc(C(C)C)cc2)cc1S(=O)(=O)N1CCOCC1,-0.97%
4,O=C(CSc1nccn1-c1cccc(F)c1)NC1CCCC1,-3.03%
5,COc1cccc2c1CCC(NC(C)=O)C2=O (stereo unspecified),0.33%
6,Cc1cc(C)nc(NC(=S)N2CCN(c3ccc(C(F)(F)F)cn3)CC2)c1,-3.25%
7,CNc1nc(Nc2ccc(C)c(Cl)c2)nc(N)c1[N+](=O)[O-],13.4% (active)
8,CCOc1ccc(-n2cnnn2)cc1S(=O)(=O)N1CCC(C)CC1C (stereo unspecified),-0.48%
9,CCOc1cc2[nH]c(=O)n(Cc3ccc(C(=O)NCCCN4CCCC4=O)cc3)c(=O)c2cc1OCC,-3.44%
10,Cc1nc(C)c(C(=O)Nc2cccc(C)c2C)o1,-2.18%
11,O=C(Nc1nc(-c2ccco2)c(-c2ccco2)s1)c1ccco1,51.5% (active)
12,CCOc1ccc(NC(=O)CN(C)CC(=O)NC(C)c2ccccc2)cc1OCC (stereo unspecified),2.99%
13,COC(=O)c1ccc2c(c1)S(=O)(=O)NC2C (stereo unspecified),-0.32%
14,O=C(CN1CCN(c2ccccn2)CC1)NCc1cccs1,-2.97%
15,COC(=O)C1=C(C)N(Cc2cccc(C(F)(F)F)c2)C(=NCc2ccccc2)NC1c1ccc(Cl)cc1 (stereo unspecified),10.5%
16,CCCN(CCC)C(=S)Nc1cc(C(=O)OC)ccc1C(=O)OC,-1.86%
17,CC1=C(C(=O)N(C)C)C(c2ccccc2OC(F)F)NC(=O)N1 (stereo unspecified),-1.25%
18,CCOC(=O)C1=C(CC)Nc2ccccc2N=C1N,3.99%
19,CSc1ccc(C=Nn2c(-c3ccc(F)cc3)n[nH]c2=S)cc1,-3.89%

# From PubChem BioAssay AID1117264 (The Scripps Research Institute Molecular Screening Center, 2014)
